From PubChem BioAssay (Tox21) come the findings set out here.

Test [1] can be described thus: Caspase-3/7 induction in HepG2 cells by small molecules, qHTS assay (AID 1346978). Further: nearly all actives have a fitted effect of over 15% in size. Further: potency means the concentration at half of the fitted maximal effect. In outline:
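Wild-type HepG2 cells, 2,000/well, settled 5 hr at 37 C and 5% CO2, then compound-treated for 17 hr; caspase-3/7 activity read by luminescent Caspase-Glo 3/7 after 30 min at room temperature.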

A short description of test [2]: Caspase-3/7 induction in CHO-K1 cells by small molecules, qHTS cell viability counter screen (AID 1346979). Further: nearly all actives have a fitted effect of over 35% in size. Further: potency means the concentration at half of the fitted maximal effect. Summed up:
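Viability readout by fluorescence (CellTiter-Fluor) on wild-type CHO-K1 cells exposed for 16hr at 37C and 5% CO2 to compounds delivered in DMSO; reagent incubated 1hr before reading.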

The nature of test [3]: Caspase-3/7 induction in CHO-K1 cells by small molecules, qHTS assay (AID 1346980). Further: nearly all actives have a fitted effect of over 15% in size. In outline:
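Wild-type CHO-K1 cells exposed to compounds for 17hr at 37 C, 5% CO2. Caspase-3/7 activity then measured by Caspase-Glo 3/7 luminescence after 30min at room temperature.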
(In qHTS, concentration-response curves come from the screen itself.)

The nature of test [4]: Caspase-3/7 induction in HepG2 cells by small molecules, qHTS cell viability counter screen (AID 1346981). Further: series mostly up to about 92 µM; nearly all actives have a fitted effect of over 30% in size. Summed up:
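Cell viability is measured as a cytotoxicity counter screen alongside the Caspase-Glo 3/7 readout in identical wells. Wild-type HepG2 cells are treated with test compounds for 16 hr at 37 C before CellTiter-Fluor addition and a 1-hr incubation.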

For test [5], the target named is Nuclear receptor subfamily 1 group I member 2 (Homo sapiens) (UniProt O75469). In words: Human pregnane X receptor (PXR) small molecule agonists, qHTS assay (AID 1346982). Further: nearly all actives have a fitted effect of over 35% in size. Further: potency means the concentration at half of the fitted maximal effect. Summed up: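 Cells: HepG2 stably carrying PXR-Luc. Medium held 5% charcoal-stripped FBS. Compounds in DMSO added after 5 hr plating, incubated 24 hr, then luminescence quantified with ONE-Glo.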
Sequence of Nuclear receptor subfamily 1 group I member 2 (Homo sapiens) (O75469 whole entry, looked up): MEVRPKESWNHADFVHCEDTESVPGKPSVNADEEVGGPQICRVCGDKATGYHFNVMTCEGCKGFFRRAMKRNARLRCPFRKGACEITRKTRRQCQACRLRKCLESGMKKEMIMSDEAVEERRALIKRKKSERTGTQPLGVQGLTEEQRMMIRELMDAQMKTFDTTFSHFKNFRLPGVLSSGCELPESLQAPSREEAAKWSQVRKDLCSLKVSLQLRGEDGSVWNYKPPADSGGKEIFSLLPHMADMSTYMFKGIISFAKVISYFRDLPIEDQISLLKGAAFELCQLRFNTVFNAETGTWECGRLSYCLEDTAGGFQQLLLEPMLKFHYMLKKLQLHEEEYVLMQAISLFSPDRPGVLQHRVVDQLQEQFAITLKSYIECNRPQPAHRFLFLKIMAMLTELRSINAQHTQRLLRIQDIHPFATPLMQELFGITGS

Test [6] concerns the target Acetylcholinesterase (Homo sapiens) (UniProt P22303). Put plainly: Acetylcholinesterase (AChE) small molecule antagonists: colormetric cell-based qHTS assay (AID 1347395; calls by dose curve; further: nearly all actives have a fitted effect of over 30% in size; further: potency means the concentration at half of the fitted maximal effect). In outline:
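Homogeneous whole-cell format. SH-SY5Y cells seeded overnight, dosed with compound (30 min, 37 C, 5% CO2), then given DTNB/acetylthiocholine cocktail for 90 min at 37 C; colorimetric signal.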

The target is the same in test [7]. In words: Acetylcholinesterase (AChE) small molecule antagonists: enzyme-based qHTS assay (AID 1347397; calls by dose curve; further: nearly all actives have a fitted effect of over 55% in size; further: potency means the concentration at half of the fitted maximal effect). The settings on record: Potency: AChE enzyme activity inhibition. In outline:
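Colorimetric DTNB read-out of thiocholine released from acetylthiocholine by recombinant human AChE (50 mU/mL as dispensed). Compounds were preincubated 30 min at RT before substrate/DTNB addition, with a 10 min RT reaction.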

Test [8] shares this target. Put plainly: Acetylcholinesterase (AChE) small molecule antagonists: fluorescence cell-based qHTS assay (AID 1347398; calls by dose curve; further: nearly all actives have a fitted effect of over 50% in size; further: potency means the concentration at half of the fitted maximal effect). The note with it: Potency: AChE activity. In outline: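 SH-SY5Y, 2,000 cells/well, attached overnight; cmpd 30 min 37 C; acetylthiocholine/Thiolite Green cocktail 40 min RT; fluorescence Ex/Em 490/520 nm.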
Test [9] shares this target. Put plainly: Acetylcholinesterase (AChE) small molecule antagonists: enzyme-based qHTS assay with human liver microsomes (AID 1347399; calls by dose curve; further: nearly all actives have a fitted effect of over 60% in size; further: potency means the concentration at half of the fitted maximal effect). The settings on record: Potency: qHTS inhibition. Summed up: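 Recombinant human AChE (50 mU/mL in the enzyme mix) and human liver microsomes (0.25 mg/mL final) were preincubated with compound and NADPH (0.25 mg/mL final) for 30 min at 37 C. Acetylthiocholine/DTNB was then added; thiocholine was read colorimetrically after 10 min at room temperature.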

Test [10] has as its target Cytochrome P450 2D6 (Homo sapiens) (UniProt P10635). In words: Cytochrome P450 Family 2 Subfamily D Member 6 (CYP2D6) small molecule antagonists: luciferase reporter qHTS assay (AID 1671196). Further: nearly all actives have a fitted effect of over 50% in size. Further: potency means the concentration at half of the fitted maximal effect. Summed up: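 Enzyme and proluciferin substrate were first combined with test chemical for 10 min at room temperature. Adding NADPH regeneration solution started a 1 h reaction, stopped with luciferin detection reagent and read by luminescence 20 min later.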
For orientation: Reporter assays use an easily measured gene product as a stand-in for the process of interest.

Test [11] has as its target Cytochrome P450 2C19 (Homo sapiens) (UniProt P33261). Put plainly: Cytochrome P450 Family 2 Subfamily C Member 19 (CYP2C19) small molecule antagonists: luciferase reporter qHTS assay (AID 1671197). Further: nearly all actives have a fitted effect of over 65% in size. Further: potency means the concentration at half of the fitted maximal effect. Summed up: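 P450-Glo CYP2C19 screening system; proluciferin substrate; DMSO compound stocks; 10 min RT preincubation; NADPH regeneration, 1 h at 37C; luciferin detection reagent, 20 min RT; luminescence as RLU.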

Test [12] deals with Voltage-gated inwardly rectifying potassium channel KCNH2 (Homo sapiens) (UniProt Q12809). In words: Human Ether-a-go-go-Related Gene (hERG) channel small molecule antagonists: fluorescence cell-based qHTS assay (AID 1671200).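 Further: hERG-expressing U2OS cells given a thallium stimulus after FluxOR II dye loading; series mostly up to about 77 µM; nearly all actives have a fitted effect of over 50% in size.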 In outline: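 Thallium served as the potassium surrogate; its influx into dye-loaded U2OS cells carrying the channel was measured by fluorescence over 2 min.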
Sequence of Voltage-gated inwardly rectifying potassium channel KCNH2 (Homo sapiens) (Q12809 whole entry, looked up): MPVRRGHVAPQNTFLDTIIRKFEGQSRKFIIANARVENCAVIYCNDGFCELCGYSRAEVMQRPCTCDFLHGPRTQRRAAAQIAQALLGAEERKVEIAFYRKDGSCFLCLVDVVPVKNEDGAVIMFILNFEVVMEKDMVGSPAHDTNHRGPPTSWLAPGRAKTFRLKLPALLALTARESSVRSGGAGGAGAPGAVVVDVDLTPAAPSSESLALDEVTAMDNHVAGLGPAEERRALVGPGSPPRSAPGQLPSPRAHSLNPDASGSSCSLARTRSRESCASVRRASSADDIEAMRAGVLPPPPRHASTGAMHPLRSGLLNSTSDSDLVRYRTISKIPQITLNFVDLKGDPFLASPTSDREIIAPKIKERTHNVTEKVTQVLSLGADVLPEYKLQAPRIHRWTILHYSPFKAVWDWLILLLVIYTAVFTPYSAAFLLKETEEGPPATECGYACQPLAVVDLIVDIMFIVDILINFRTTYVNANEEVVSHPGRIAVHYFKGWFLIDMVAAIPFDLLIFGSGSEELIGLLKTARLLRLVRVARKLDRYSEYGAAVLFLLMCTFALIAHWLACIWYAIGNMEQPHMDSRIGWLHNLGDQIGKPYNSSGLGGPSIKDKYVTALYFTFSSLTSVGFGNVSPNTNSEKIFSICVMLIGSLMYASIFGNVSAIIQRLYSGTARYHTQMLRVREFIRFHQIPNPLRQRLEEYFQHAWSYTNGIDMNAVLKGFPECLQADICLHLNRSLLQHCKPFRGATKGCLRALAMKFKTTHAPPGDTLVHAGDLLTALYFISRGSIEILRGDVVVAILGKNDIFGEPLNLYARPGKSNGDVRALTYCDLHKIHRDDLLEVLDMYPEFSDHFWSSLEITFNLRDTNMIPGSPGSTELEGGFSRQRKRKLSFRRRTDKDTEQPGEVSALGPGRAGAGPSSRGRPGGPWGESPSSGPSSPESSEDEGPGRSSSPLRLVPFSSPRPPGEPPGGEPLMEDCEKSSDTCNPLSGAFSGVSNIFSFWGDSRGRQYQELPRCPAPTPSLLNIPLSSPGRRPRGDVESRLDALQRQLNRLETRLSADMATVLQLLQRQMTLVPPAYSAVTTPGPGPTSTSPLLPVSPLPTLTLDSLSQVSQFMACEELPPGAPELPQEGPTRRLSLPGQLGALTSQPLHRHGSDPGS

Test [13] addresses Cytochrome P450 3A4 (Homo sapiens) (UniProt P08684). In words: Cytochrome P450 Family 3 Subfamily A Member 4 (CYP3A4) small molecule antagonists: luciferase reporter qHTS assay (AID 1671201). Further: nearly all actives have a fitted effect of over 50% in size. Further: potency means the concentration at half of the fitted maximal effect. Summed up:
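Relative luminescence units after 20 min with luciferin detection reagent served as read-out. Beforehand, CYP3A4 turned over a proluciferin substrate for 1 h at room temperature with NADPH regeneration, following 10 min compound preincubation.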

Test [14] deals with Cytochrome P450 2C9 (Homo sapiens) (UniProt P11712). In words: Cytochrome P450 Family 2 Subfamily C Member 9 (CYP2C9) small molecule antagonists: luciferase reporter qHTS assay (AID 1671198). Further: nearly all actives have a fitted effect of over 50% in size. Further: potency means the concentration at half of the fitted maximal effect. Summed up: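 P450-Glo proluciferin substrate with CYP2C9 enzyme; 10 min RT preincubation, then NADPH regeneration 1 h at 37C; luciferin detection reagent 20 min RT, luminescence in relative luminescence units.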
Sequence of Cytochrome P450 2C9 (Homo sapiens) (P11712 whole entry, looked up): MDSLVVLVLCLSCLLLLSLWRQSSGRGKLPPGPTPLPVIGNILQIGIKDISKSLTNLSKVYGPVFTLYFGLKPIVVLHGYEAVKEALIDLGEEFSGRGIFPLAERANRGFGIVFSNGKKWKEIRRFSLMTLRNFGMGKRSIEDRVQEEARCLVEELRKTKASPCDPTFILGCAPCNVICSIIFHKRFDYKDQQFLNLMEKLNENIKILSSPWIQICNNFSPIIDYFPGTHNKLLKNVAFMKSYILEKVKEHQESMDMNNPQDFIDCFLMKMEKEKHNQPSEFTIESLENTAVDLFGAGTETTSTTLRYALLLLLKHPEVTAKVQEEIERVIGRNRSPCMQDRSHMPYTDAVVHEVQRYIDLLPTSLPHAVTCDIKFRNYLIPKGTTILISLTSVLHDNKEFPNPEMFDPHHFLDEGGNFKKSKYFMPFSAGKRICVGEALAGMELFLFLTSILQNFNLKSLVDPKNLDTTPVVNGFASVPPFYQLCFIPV

In test [15] the target is Nuclear receptor subfamily 1 group I member 2 (Homo sapiens) (UniProt O75469). Put plainly: CYP3A4 induction through human pregnane X receptor (PXR) by small molecules, qHTS assay (AID 1346984). Further: nearly all actives have a fitted effect of over 40% in size. Summed up: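 Quantitative HTS in DPX-2 cells, i.e. HepG2 transfected with PXR response element and CYP3A4-promoter luciferase. Compounds in DMSO incubated 24hr at 37C; then P450-Glo CYP3A4 substrate, 3uM final, 3hr; One-Glo luminescence.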

For test [16], the target named is Cytochrome P450 1A2 (Homo sapiens) (UniProt P05177). Put plainly: Cytochrome P450 Family 1 Subfamily A Member 2 (CYP1A2) small molecule antagonists: luciferase reporter qHTS assay (AID 1671199). Further: nearly all actives have a fitted effect of over 50% in size. Further: potency means the concentration at half of the fitted maximal effect. Summed up: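 Compounds were incubated with CYP1A2 and a luminogenic proluciferin substrate for 10 min at room temperature before the reaction was started with NADPH regeneration solution. After 1 h, detection reagent was added and light output, proportional to CYP activity, was recorded.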
Sequence of Cytochrome P450 1A2 (Homo sapiens) (P05177 whole entry, looked up): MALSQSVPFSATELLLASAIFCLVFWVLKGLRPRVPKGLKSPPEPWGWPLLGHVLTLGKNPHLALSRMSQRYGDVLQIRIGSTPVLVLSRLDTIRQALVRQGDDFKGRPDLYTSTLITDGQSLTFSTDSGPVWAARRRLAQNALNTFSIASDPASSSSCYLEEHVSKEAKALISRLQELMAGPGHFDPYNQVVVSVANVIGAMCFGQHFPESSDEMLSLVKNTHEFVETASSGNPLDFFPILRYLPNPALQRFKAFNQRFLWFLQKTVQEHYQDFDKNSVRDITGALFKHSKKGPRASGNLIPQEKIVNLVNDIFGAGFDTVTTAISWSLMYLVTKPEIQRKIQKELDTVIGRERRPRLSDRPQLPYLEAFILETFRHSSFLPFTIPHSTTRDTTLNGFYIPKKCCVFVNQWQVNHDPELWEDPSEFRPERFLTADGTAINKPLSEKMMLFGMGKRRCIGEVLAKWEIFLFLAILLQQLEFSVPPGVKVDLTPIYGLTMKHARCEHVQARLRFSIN

The target in test [17] is Nuclear receptor subfamily 1 group I member 2 (Rattus norvegicus) (UniProt Q9R1A7). In words: Rat pregnane X receptor (rPXR) activation by small molecules, qHTS assay (AID 1346983). Further: nearly all actives have a fitted effect of over 20% in size. The settings on record: rPXR luciferase reporter cells, One-Glo luminescence, 24 h; max activation: stronger effect = higher value. Summed up: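 Cell-based rPXR activation assay: rPXR cells, 2,000 per well, rested 5hr at 37 C, then exposed to compounds in DMSO for 24 hr at 37 C. Luciferase activity read by One-Glo luminescence after 30 min at room temperature.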

Where “and” joins values, the source holds several entries; their conditions need not be identical. Equal entries are not always repeated. Inconclusive results are not listed. Some structures have more than one record in an assay (separate samples or runs), and their calls can disagree. Calls of active or inactive are those of the source. Unless noted, the call rests on the fitted dose curve; in most records, active means well fitted curve in the direction sought with a large enough effect in the repeat runs; inconclusive means weak or mixed curves; inactive means no such curve, though single readings can be large; an effect the other way counts as inactive or inconclusive.
On the % scale 0 is the no-effect control and ±100 the full control effect.

Sequence of Cytochrome P450 2D6 (Homo sapiens) (P10635 whole entry, looked up): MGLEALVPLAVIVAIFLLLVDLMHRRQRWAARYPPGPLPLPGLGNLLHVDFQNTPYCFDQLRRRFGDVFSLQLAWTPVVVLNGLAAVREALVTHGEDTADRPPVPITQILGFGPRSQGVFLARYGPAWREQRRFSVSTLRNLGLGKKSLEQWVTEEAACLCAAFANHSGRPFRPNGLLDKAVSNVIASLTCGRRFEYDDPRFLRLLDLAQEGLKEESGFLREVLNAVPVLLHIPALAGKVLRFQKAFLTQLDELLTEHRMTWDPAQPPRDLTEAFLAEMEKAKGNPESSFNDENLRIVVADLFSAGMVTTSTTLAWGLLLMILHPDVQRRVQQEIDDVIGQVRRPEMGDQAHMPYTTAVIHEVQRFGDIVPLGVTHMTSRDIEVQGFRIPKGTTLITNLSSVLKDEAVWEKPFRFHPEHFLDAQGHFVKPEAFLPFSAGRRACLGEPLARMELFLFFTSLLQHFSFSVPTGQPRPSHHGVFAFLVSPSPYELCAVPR
Sequence of Cytochrome P450 3A4 (Homo sapiens) (P08684 whole entry, looked up): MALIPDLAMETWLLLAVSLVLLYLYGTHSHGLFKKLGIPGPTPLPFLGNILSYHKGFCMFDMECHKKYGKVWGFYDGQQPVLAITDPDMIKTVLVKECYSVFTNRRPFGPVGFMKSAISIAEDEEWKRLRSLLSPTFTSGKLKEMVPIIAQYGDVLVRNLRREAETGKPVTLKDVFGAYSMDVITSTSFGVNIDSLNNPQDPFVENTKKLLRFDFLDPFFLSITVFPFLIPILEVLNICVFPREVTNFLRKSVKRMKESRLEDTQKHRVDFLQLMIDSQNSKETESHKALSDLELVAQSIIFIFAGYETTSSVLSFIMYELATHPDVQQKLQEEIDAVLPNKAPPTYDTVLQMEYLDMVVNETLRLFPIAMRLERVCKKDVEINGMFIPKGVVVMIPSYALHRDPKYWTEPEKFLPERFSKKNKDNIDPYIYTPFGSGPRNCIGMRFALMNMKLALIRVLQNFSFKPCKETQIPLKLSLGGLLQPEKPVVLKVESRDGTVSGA
Sequence of Acetylcholinesterase (Homo sapiens) (P22303 whole entry, looked up): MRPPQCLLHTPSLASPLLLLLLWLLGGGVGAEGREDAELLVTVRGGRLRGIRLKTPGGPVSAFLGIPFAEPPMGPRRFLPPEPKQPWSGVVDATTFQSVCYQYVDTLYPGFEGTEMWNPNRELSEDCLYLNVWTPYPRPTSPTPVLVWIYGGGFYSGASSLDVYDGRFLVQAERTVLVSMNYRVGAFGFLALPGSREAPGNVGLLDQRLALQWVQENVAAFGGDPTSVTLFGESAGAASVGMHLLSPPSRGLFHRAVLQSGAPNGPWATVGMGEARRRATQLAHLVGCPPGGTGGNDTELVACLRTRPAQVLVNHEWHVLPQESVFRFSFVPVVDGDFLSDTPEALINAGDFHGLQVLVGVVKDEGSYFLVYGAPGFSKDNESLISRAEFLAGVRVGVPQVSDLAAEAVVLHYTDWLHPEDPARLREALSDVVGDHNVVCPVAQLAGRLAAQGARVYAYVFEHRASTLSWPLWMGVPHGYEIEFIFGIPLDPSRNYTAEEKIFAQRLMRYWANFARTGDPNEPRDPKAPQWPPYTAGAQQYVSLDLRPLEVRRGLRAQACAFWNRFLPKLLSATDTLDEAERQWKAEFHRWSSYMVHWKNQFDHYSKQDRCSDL
Sequence of Cytochrome P450 2C19 (Homo sapiens) (P33261 whole entry, looked up): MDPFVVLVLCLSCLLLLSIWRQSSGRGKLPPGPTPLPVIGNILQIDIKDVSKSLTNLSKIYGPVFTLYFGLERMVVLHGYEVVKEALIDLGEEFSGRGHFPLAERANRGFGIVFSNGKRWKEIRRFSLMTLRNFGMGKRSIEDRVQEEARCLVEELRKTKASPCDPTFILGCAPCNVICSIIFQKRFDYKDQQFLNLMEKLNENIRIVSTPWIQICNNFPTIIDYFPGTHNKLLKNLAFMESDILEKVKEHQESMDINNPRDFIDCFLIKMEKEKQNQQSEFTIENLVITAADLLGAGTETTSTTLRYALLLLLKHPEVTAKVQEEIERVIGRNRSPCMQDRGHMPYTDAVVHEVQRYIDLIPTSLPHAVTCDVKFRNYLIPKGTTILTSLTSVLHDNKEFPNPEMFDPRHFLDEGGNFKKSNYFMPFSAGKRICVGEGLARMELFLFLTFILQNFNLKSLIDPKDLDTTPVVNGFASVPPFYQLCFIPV

For the compound `O=c1c2ccccc2c(=O)c2c1cc(Cl)c1[nH]c3c([nH]c12)c(Cl)cc1c(=O)c2ccccc2c(=O)c13`, the Potency result in [1], in test [2], in test [3], in test [4], in test [5] and in test [6] was “inactive” throughout. Also, the Potency entry in test [7], in [8], in test [9], in test [10], in [11] and in test [12] was “inactive” throughout. In test [13], the Potency result is “inactive”.
Consider `C#CC1(O)CCCCC1`, for which the Potency entry in [1], in test [2], in test [3], in test [4], in test [5] and in test [6] was “inactive” throughout. The Potency result in test [7], in [8], in test [9], in [10], in [11] and in [14] was “inactive” in each case. Moreover, the Potency entry in test [12] and in [13] was “inactive” each time.
Regarding `CCN(CC)C(=S)S`, the Potency entry in test [1] was “inactive and 27.1 µM (active)”; in [2], 13.8 µM (active) and 7.65 µM (active) and 27.3 µM (active); in [5], 27.1 µM (active) and 61.1 µM (active); in [11], 71.6 µM (active) and 50 µM (active) and inactive; in test [14], 62.9 µM (active) and 31.7 µM (active); in test [16], 40.3 µM (active). Besides, the Potency result in test [3], in test [4], in test [15], in test [6], in [7] and in test [8] was “inactive” each time. Besides, the Potency result in test [9], in test [10] and in [12] was “inactive” each time.
As to `CC1CCCC1`, the Potency entry in test [1], in test [2], in test [3], in test [4], in test [5] and in [6] was “inactive” in each case. In addition, the Potency entry in [7], in test [8], in test [9], in test [10] and in test [12] was “inactive” each time. For the same compound, the Potency in test [11] was 17.6 µM (active); in test [14], 8.8 µM (active); in test [13], 27.8 µM (active).
As for `Cc1cnc2c(C(=O)O)c(Cl)ccc2c1`, the Potency entry in [1], in [2], in test [3], in [4], in [5] and in [6] was “inactive” each time. Besides, the Potency result in test [7], in test [8], in test [9], in test [10], in test [11] and in test [14] was “inactive” each time. Moreover, the Potency entry in test [12] and in [13] was “inactive” in each case.
`CC(C)C(Br)C(=O)NC(N)=O` (stereo not given): the Potency entry in [1], in test [2], in [3], in test [4], in test [5] and in [15] was “inactive” throughout. Moreover, the Potency entry in test [6], in [7], in test [8], in test [9], in test [10] and in test [14] was “inactive” in each case. For the same compound, the Potency entry in [12] and in test [13] was “inactive” throughout. Besides, in test [17], the max activation is -0.856% (inactive).
As for `COC(=O)/C=C(\C)OP(=O)(OC)OC`, the Potency result in [1], in test [2], in test [3], in test [4], in [5] and in test [14] was “inactive” each time. Besides, the Potency result in test [16], in test [12] and in [13] was “inactive” in each case. The Potency in test [6] was 2.24 µM (active); in test [7], 3.56 µM (active); in [8], 1 µM (active); in [9], 17.8 µM (active); in [10], 31.7 µM (active); in [11] it was 71 µM (active).
